Laboratory results from PubChem BioAssay.
Calls of active or inactive are those of the source. Unless noted, no rule for the calls is given here.

What was measured:
[1] = compound effects on lung adenocarcinoma cell viability – A549, calcein-AM fluorescence, 48 h, basal, profiling panel (AID 1162); details: higher = more signal; also: test concentration not given here
[2] = compound effects on differentiated 3T3-L1 adipocyte viability – cell-based, 3T3-L1 adipocytes, calcein-AM fluorescence, 48 h, basal, profiling panel (AID 1163); details: 3T3-L1 adipocytes viability, higher = more signal; also: test concentration not given here
[3] = compound effects on hepatocellular carcinoma cell viability – HepG2, calcein-AM fluorescence, 48 h, basal, profiling panel (AID 1164); details: higher = more signal; also: test concentration not given here
[4] = compound effects on multiple myeloma cell viability – MM1S, calcein-AM fluorescence, 48 h, basal, profiling panel (AID 1165); details: higher = more signal;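 also: viability of MM1S multiple myeloma cells under basal unstimulated conditions; test concentration not given here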
[5] = calcein-AM signal in unstimulated myeloma cells – cell-based, calcein-AM fluorescence, 48 h, PK04 Diversity Set, profiling panel (AID 1166); details: RPMI8226 myeloma viability, higher = more signal;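 also: cells grown under basal conditions without added stimulus; test concentration not given here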
[6] = JC-1 mitochondrial signal, unstimulated HepG2 cells – cell-based, JC-1 fluorescence, 24 h, 100 nL compound, profiling panel (AID 1167); details: HepG2 mitochondrial potential, higher = more signal; also: test concentration not given here
[7] = JC-1 mitochondrial signal, unstimulated adipocytes – cell-based, JC-1 fluorescence, 3T3-L1 adipocytes, 24 h, 100 nL compound, profiling panel (AID 1168); details: JC-1 mitochondrial fluorescence, higher = more signal, called active from +8 up or from −8 down; also: test concentration not given here
[8] = JC-1 mitochondrial signal, unstimulated myeloma cells – cell-based, JC-1 fluorescence, RPMI8226, 24 h, 100 nL compound, profiling panel (AID 1169); details: JC-1 mitochondrial potential fluorescence, higher = more signal; also: test concentration not given here
[9] = JC-1 mitochondrial signal, unstimulated MM1S myeloma – cell-based, JC-1 fluorescence, 24 h, 100 nL compound, profiling panel (AID 1170); details: MM1S mitochondrial potential, higher = more signal; also: test concentration not given here
[10] = resazurin metabolic signal in A549 cells – cell-based, resazurin fluorescence, 24 h, PK04 Diversity Set, profiling panel (AID 1171); details: A549 viability, higher = more signal, called active from +8 up or from −8 down; also: test concentration not given here
[11] = resazurin metabolic signal in HepG2 cells – cell-based, resazurin fluorescence, 24 h, PK04 Diversity Set, profiling panel (AID 1172); details: HepG2 viability, higher = more signal; also: test concentration not given here
[12] = budding yeast growth changes without added modifier – OD600, strain BY4716, 24 h, basal condition, primary screen (AID 1173); details: S. cerevisiae BY4716 growth, OD600, 24 h; higher = more signal, called active from +8 up or from −8 down
[13] = viability profiling in MM1S myeloma cells – cell-based, resazurin fluorescence, basal, 24 h, PK04 Diversity Set, profiling panel (AID 1174); details: higher = more signal, called active from +8 up or from −8 down; also: test concentration not given here
[14] = biological target: Dihydroorotate dehydrogenase (quinone), mitochondrial (Plasmodium falciparum (isolate 3D7)) (UniProt Q08210); test: inhibition of P. falciparum DHODH – biochemical, C-terminal His tag, absorbance 600 nm, primary screen (AID 1175); details: PfDHODH enzyme, DCIP absorbance 600 nm; higher = more signal, called active from +8 up or from −8 down;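 also: recombinant parasite enzyme with a five histidine tag at its C terminus; test concentration not given here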
[15] = inhibition of PAO1 biofilm formation – strain PAO1, LB-PBS medium, absorbance 600 nm, primary screen (AID 1176); also: test concentration not given here; details: P. aeruginosa PAO1 growth/biofilm, A600, 12 h; higher = more signal
[16] = growth modulation of vineyard yeast isolate – strain RM11-1a, OD600, basal, 24 h, primary screen (AID 1177);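 also: cultures grown under basal conditions with no added stressor; test concentration not given here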; details: S. cerevisiae RM11-1a growth, OD600, 24 h; higher = more signal, called active from +8 up or from −8 down
[17] = growth of efflux-deficient E. coli DRC39 – strain DRC39, OD650, 24 h, E. coli filamentation inducers, primary screen (AID 1178);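 also: growth measured as culture turbidity by optical density at 650 nm; test concentration not given here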; details: E. coli DRC39 acrAB, higher = more signal, called active from +8 up or from −8 down
[18] = growth of efflux-deficient E. coli DRC39 – strain DRC39, OD650, 48 h, E. coli filamentation inducers, primary screen (AID 1179);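 also: screen aims at cell division blockers that make cells filament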; details: E. coli DRC39 delta-acrAB growth, higher = more signal, called active from +8 up or from −8 down
[19] = viability profiling in RPMI8226 myeloma cells – cell-based, resazurin fluorescence, basal, 24 h, PK04 Diversity Set, profiling panel (AID 1180); details: higher = more signal;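 also: RPMI8826 multiple myeloma cell line at 5000 cells per well; test concentration not given here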
[20] = biological target: E3 ubiquitin-protein ligase XIAP (Homo sapiens) (UniProt P98170); test: small molecules binding XIAP protein – biophysical, small-molecule microarray, fluorescence 635 nm, primary screen (AID 1181); details: higher = more signal;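 also: score merges 667 nm emission and signal to noise over triplicate slides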
E3 ubiquitin-protein ligase XIAP (Homo sapiens), sequence (P98170 whole entry, looked up): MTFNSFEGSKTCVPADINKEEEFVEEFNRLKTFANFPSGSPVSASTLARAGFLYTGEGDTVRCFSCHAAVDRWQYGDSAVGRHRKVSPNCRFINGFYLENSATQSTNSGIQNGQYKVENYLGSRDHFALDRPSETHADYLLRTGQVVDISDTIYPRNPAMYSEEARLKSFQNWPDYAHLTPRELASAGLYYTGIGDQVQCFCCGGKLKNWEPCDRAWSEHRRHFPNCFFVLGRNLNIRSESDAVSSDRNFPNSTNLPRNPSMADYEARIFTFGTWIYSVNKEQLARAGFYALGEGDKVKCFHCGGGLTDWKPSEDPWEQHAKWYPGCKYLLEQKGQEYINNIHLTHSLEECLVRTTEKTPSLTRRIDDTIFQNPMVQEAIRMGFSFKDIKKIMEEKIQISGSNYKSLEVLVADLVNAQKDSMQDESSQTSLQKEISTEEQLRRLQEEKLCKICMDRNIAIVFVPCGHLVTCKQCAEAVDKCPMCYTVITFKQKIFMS

Dihydroorotate dehydrogenase (quinone), mitochondrial (Plasmodium falciparum (isolate 3D7)), sequence (Q08210 whole entry, looked up): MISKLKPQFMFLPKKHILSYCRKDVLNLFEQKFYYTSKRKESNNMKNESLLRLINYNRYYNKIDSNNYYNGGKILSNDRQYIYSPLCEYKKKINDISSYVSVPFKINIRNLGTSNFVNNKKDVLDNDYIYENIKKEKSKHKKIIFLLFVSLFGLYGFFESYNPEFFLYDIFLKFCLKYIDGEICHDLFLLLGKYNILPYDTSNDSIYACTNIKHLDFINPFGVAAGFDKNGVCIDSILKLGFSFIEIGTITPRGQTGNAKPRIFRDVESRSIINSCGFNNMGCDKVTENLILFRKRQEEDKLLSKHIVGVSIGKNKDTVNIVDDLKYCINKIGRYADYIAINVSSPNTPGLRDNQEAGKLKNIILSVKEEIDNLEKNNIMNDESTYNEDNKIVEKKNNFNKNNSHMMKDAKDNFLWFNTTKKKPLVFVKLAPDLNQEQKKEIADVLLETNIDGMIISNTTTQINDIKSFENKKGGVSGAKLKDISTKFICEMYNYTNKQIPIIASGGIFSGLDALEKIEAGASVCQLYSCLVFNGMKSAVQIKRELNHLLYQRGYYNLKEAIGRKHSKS

Row | SMILES | z-score [1] | z-score [2] | z-score [3] | z-score [4] | z-score [5] | z-score [6] | z-score [7] | z-score [8] | z-score [9] | z-score [10] | z-score [11] | z-score [12] | z-score [13] | composite z-score [14] | z-score [15] | z-score [16] | z-score [17] | z-score [18] | z-score [19] | composite z-score [20]
1 | CCCCC(=C=CC[C@@H](O)c1cccc(OCCO)c1)C[C@@H](O)COCc1ccccc1 | 1.1 | 1.79 | 1.3 | -1.21 | 0.286 | -0.0343 | 0.436 (inactive) | -0.785 | -0.91 | -0.0721 (inactive) | 0.161 | -2.28 (inactive) | -0.164 (inactive) | -2.23 (inactive) | 0.212 (inactive) | -2.76 (inactive) | 0.812 (inactive) | 0.577 (inactive) | 0.528 | -0.0561
2 | COCCOC(=O)N1C(=O)[C@@]2(c3cc(C#CC4(O)CCCCCC4)ccc31)[C@H](c1ccc(OCCO)cc1)N1[C@H](c3ccccc3)[C@H](c3ccccc3)OC(=O)[C@H]1[C@@H]2C(=O)N1CCCCCCC1 | -0.359 | 2.14 | 0.292 | -0.834 | -1.78 | -1.1 | -2.25 (inactive) | -0.468 | -1.08 | -0.557 (inactive) | -0.768 | 0.973 (inactive) | -0.418 (inactive) | 0.0448 (inactive) | 1.16 (inactive) | 2.11 (inactive) | -2.2 (inactive) | -1.8 (inactive) | 0.0982 | -0.151
3 | CCCC=C(CCC)[C@@H](NC(=O)c1ccccc1)c1ccc(C(=O)OC)cc1 | -0.185 | 0.921 | -0.535 | -0.355 | -1.08 | -1.59 | 0.131 (inactive) | -0.515 | -1.12 | 0.18 (inactive) | 0.295 | -0.366 (inactive) | 0.286 (inactive) | -5.83 (inactive) | 2.23 (inactive) | -0.363 (inactive) | -0.634 (inactive) | -0.078 (inactive) | -0.0265 | 0.209
4 | COCCOC(=O)N1C(=O)[C@@]2(c3ccccc31)[C@H](C(N)=O)[C@H]1C(=O)O[C@H](c3ccccc3)[C@H](c3ccccc3)N1[C@@H]2c1ccc(OCCO)cc1 | -0.429 | 0.452 | -0.363 | -0.198 | 0.711 | -0.914 | 0.055 (inactive) | -0.112 | -0.523 | 0.574 (inactive) | 1.35 | 1.75 (inactive) | 0.671 (inactive) | -0.525 (inactive) | -0.108 (inactive) | 1.96 (inactive) | 0.755 (inactive) | 0.094 (inactive) | 0.7 | 0.109
5 | C[N+](C)(C)CCCCCCNC(=O)[C@H]1C[C@H]2C(=O)NCC(=O)N2[C@H]1c1cccc(OCCO)c1 | -0.292 | -0.207 | -0.528 | 0.112 | 0.579 | -1.52 | -0.529 (inactive) | 0.0573 | 0.127 | 0.749 (inactive) | 0.547 | -0.316 (inactive) | -0.0342 (inactive) | -0.97 (inactive) | -0.0743 (inactive) | 0.254 (inactive) | -0.129 (inactive) | -0.285 (inactive) | -0.252 | 0.0402
6 | COc1ccc([Si](C)(C)[C@H]2[C@H](CCO)O[C@@]3(C(=O)N(Cc4ccc(N5CCOC5=O)cc4)c4ccccc43)[C@@H]2C)cc1 | -0.108 | 0.684 | -0.591 | -2.54 | -3.98 | 0.137 | 1.82 (inactive) | -0.992 | -1.49 | -1.54 (inactive) | -0.667 | 2.47 (inactive) | -2.66 (inactive) | 1.02 (inactive) | 2.02 (inactive) | 5.44 (inactive) | 1.32 (inactive) | 0.714 (inactive) | -2.06 | -0.0206
7 | O=C1NC(=O)C2C1C=CC(C(O)c1ccc(F)cc1)N2Nc1ccccn1 (stereo not given) | -1.12 | -0.182 | 0.417 | -0.416 | -0.395 | -1.53 | -0.311 (inactive) | 0.734 | 0.247 | -1.11 (inactive) | -1.78 | 0.272 (inactive) | -1.28 (inactive) | 0.791 (inactive) | 1.77 (inactive) | 0.624 (inactive) | -0.684 (inactive) | -0.69 (inactive) | -1.64 | 0.172
8 | CC(C)(C)N1CC=CC23O[C@@H]4/C=C\CCCOC(=O)C4[C@H]2C(=O)N(CCCCCCO)[C@@H]3C1=O (stereo not given in full) | 0.0079 | 0.164 | 0.797 | 1.83 | -0.0296 | 1.17 | 1.04 (inactive) | 0.116 | -0.892 | 0.204 (inactive) | 0.232 | -0.584 (inactive) | 0.702 (inactive) | -1.58 (inactive) | 1.2 (inactive) | -1.13 (inactive) | -0.11 (inactive) | 0.602 (inactive) | 1.06 | -0.0795
9 | CCC(CC)C(O)C1C=CC2C(=O)N(C)C(=O)C2N1N1CCCCC1 (stereo not given) | -0.0236 | -0.505 | -0.502 | -0.651 | -0.521 | -1.34 | -0.115 (inactive) | 0.153 | -0.557 | 0.0051 (inactive) | -0.735 | -0.0172 (inactive) | -1.21 (inactive) | -1.17 (inactive) | 0.571 (inactive) | -0.266 (inactive) | -0.652 (inactive) | -0.686 (inactive) | -1.12 | 0.167
